Screening results as filed in PubChem BioAssay.
JMJD2A Tudor inh: inhibitors of human JMJD2A Tudor domain | O75164 | AlphaScreen JMJD2A-Tudor / H3K4me3 peptide binding | Potency, µM (doses to about 114 µM), inactives show at the highest dose activity change, negative = inhibition, hits mostly inhibitors | hit rate 4.4% among 390,000 | AID 504339; note: % is set by controls: 0 for no effect and ±100 for the full control effect; nearly all actives have a fitted effect of over 50% in size
HP1b binding inh: blocks HP1-beta chromodomain binding to methylated histone tails; P83916; AlphaScreen HP1-beta / biotin-H3K9me3 peptide binding; Potency, µM (top dose mostly 114 µM), inactives show top-dose activity change, negative = inhibition, actives largely listed as inhibitors; hit rate 0.56% among 390,000; note: nearly all actives have a fitted effect of over 70% in size
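Compound inhibition of the preformed complex between 50 nM HP1-beta and 50 nM biotinylated H3K9me3 peptide was read by AlphaScreen. Buffer was PBS pH 7.4 with 0.01% Tween-20. Incubations ran 30 min at room temperature, with 10 ug/mL donor/acceptor beads.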
G9a inh: inhibitors of human histone lysine methyltransferase G9a. Potency, µM (top dose mostly 102 µM), without a hit: at the top dose activity, negative = inhibition, hits mostly inhibitors. hit rate 8.8% among 350,000. G9a H3K9 monomethylation, AlphaScreen, 2 h. AID 504332; note: % is set by controls: 0 for no effect and ±100 for the full control effect; nearly all actives have a fitted effect of over 75% in size
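Methyltransferase reactions run at room temperature for 2 h (20 nM enzyme, 500 nM biotin-H3K9 peptide, 20 uM SAM) after a 15 min compound preincubation; product detected by AlphaScreen beads and anti-H3K9me1 antibody.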
12-LOX inh: ALOX12 (human) lipoxygenase inhibition. P18054. purified 12hLO, xylenol orange hydroperoxide absorbance. Potency, µM (doses to about 108 µM), inactives show at the top dose activity change, negative = inhibition, most hits filed as inhibitors. hit rate 1.1% among 580,000. AID 1671190; note: % is set by controls: 0 for no effect and ±100 for the full control effect
Target sequence (P18054 whole entry, looked up): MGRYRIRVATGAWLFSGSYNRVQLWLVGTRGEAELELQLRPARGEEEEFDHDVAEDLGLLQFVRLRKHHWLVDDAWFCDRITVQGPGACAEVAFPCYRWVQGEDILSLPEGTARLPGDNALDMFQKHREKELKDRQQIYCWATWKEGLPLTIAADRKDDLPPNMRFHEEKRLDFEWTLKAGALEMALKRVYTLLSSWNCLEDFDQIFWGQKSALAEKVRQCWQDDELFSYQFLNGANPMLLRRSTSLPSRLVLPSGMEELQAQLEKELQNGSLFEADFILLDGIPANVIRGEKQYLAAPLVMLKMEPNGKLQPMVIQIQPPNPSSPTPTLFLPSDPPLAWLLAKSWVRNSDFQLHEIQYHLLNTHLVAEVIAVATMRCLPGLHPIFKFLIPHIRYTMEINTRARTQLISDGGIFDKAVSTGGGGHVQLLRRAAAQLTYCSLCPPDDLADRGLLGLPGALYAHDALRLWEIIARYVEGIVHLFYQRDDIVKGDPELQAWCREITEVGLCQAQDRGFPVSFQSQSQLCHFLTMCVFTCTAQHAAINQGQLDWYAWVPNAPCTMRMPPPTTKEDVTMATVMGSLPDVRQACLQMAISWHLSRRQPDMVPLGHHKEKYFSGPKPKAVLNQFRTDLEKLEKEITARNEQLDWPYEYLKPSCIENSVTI
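Purified human 12hLO at 150 nM in 25 mM Hepes, 0.01% Triton X-100, pH 7.0, preincubated 15 min at room temperature with compound. Reaction started with 40 uM arachidonic acid, 30 min at room temperature. Hydroperoxide measured by Fe-xylenol orange, 573/405 nm absorbance ratio.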
BAZ2B inh: BAZ2B (human) inhibition; Q9UIF8; AlphaScreen BAZ2B-H3K14Ac peptide displacement; Potency, µM (series often up to 114 µM), for inactives: at the highest dose activity change, negative = inhibition, hits mostly inhibitors; hit rate 4.4% among 360,000; AID 504333; note: % is set by controls: 0 for no effect and ±100 for the full control effect; nearly all actives have a fitted effect of over 60% in size
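AlphaScreen displacement of biotin-H3(5-23)K14Ac peptide (50 nM final) from BAZ2B (50 nM final) in PBS pH 7.4, 0.01% Tween-20; complex preformed 30 min RT, then compounds (top 110 uM) 30 min RT, beads 20 min dark.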
Sfp PPTase inh: Sfp phosphopantetheinyl transferase inhibition | Biochemical Sfp PPTase activity, qHTS | Potency, µM, without a hit: largest response in the series, negative = inhibition, hits mostly inhibitors | hit rate 3.5% among 310,000 | AID 1490;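 note: the enzyme is Sfp with the accession as filed and its product quenches rhodamine fluorescence; 0% = enzyme reaction without inhibitor and -100% = no enzyme wells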
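With Hepes-Na pH 7.6 buffer containing 10 mM MgCl2, Sfp (15 nM) modified BHQ-2-YbbR (12.5 uM) using rhodamine-CoA (5 uM). Two reads 30 minutes apart at 525/598 nm yielded each well's rate.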
Numbers without * were called inactive; ? = inconclusive; . = no result shown; [ ] = dose if it differs, or a comment. Compounds with a hit are over-represented: about 8.7% of the library has one in this group of screens. Calls come from the whole dose curve; as a rule, active = well fitted curve in the direction sought with a large enough effect; inconclusive = small, poorly fitted or top-dose-only effect, or another doubt; inactive = no such curve, though single readings can be large; an effect the other way counts as inactive or inconclusive. Potency is the fitted concentration of half-maximal effect.

SMILES	JMJD2A Tudor inh	HP1b binding inh	G9a inh	12-LOX inh	BAZ2B inh	Sfp PPTase inh
Cc1ccc(-c2cn3cccnc3n2)cc1NC(=O)Nc1ccc(F)cc1	-16%	66%	34%[59 µM]	-19%	3%	.
Cc1ccc(-c2csc3ncn(CC#N)c(=O)c23)cc1C	50µM*	?	?	?	50µM*	7%
CCOC(=O)c1c(NC(=O)COc2ccccc2OCC)sc2c1CC(C)(C)NC2(C)C	-33%	-7%	?	.	-4%	.
O=C(Nc1cccc(-c2csc(Nc3ccc(Cl)cc3)n2)c1)c1cc([N+](=O)[O-])cc(C(F)(F)F)c1	-27%	11%	-35%[59 µM]	-7%	-13%	26%
COc1ccc(S(=O)(=O)N2CCCC(C(=O)NCc3ccccn3)C2)cc1 (stereo not drawn)	4%	28%	-8%[59 µM]	?	8%	5%
O=C(Cn1c2[n+](c3ccc(C(F)(F)F)cc31)CCCCC2)Nc1ccccc1	-6%	12%	?	?	0%	?
CC(=O)C1=C(O)C(=O)N(Cc2ccccc2)C1c1ccc(F)cc1 (stereo not drawn)	-16%	34%	13%	-18%	-4%	24%
Cc1ccc(NC(=O)CNCc2ccccc2)cc1Br	0.79µM*	?	7.9µM*	-6%	50µM*	?
CC(=O)Nc1cccc(NC(=S)Nc2cccc(Cl)c2Cl)c1	-18%	-7%	.	-7%	-13%	32µM*
CCCc1nn(C)c2c(=O)[nH]c(-c3cc(S(=O)(=O)Nc4ccccc4C)ccc3OCC)nc12	.	.	.	11%	.	.
COc1ccc2[nH]c(=O)c(CN(C(=O)c3cccc(Cl)c3)c3ccccc3C)cc2c1	-22%	17%	-39%[59 µM]	-26%	0%	.
CCN(CC)CCNC(=O)CCc1c(C)nc2c(c1C)c(=O)n(C)c(=O)n2C	.	.	.	6%	.	.
CNc1ccc(Br)cc(C(=O)/C=C/c2ccc(OC)cc2OC)c1=O	32µM*	?	7.9µM*	?	32µM*	?
Cc1ccc(-c2n[nH]c(=S)c3ccccc23)cc1S(=O)(=O)NCC1CCCO1 (stereo not drawn)	18µM*	-36%	22µM*	?	-33%	6%
CN(CC1CCOCC1)C(=O)CC1C(=O)NCCN1Cc1ccc(Cl)c(F)c1 (stereo not drawn)	-16%	25%	50µM*	?	-2%	13%
CN(CC(=O)NC1(C#N)CCCCC1)Cc1ccc(C(F)(F)F)cc1	.	.	.	28µM*	.	.
CC(C)NC(=S)N1CCN(Cc2ccc3c(c2)OCO3)CC1	-14%	17%	43%[12.7 µM]	-1%	-18%	8%
O=C(NCc1c[nH]c2ncccc12)c1ccc(C(F)(F)F)cc1	.	.	.	-1%[176 µM]	.	.
CCS(=O)(=O)C1=NN2C(=N)/C(=C\c3ccc(OC(=O)c4ccco4)c(OC)c3)C(=O)N=C2S1	?	14%	32µM*	-19%	-39%	-10%
COC(=O)[C@H](Cc1ccc(OC)cc1)NC(=O)[C@H]1CN(S(=O)(=O)c2ccccc2)CCN1C(=O)c1cccs1	.	.	.	2%	.	.
COC(=O)c1c(-c2cccs2)csc1NC(=O)c1ccc(Br)cc1	-11%	6%	1.6µM*	?	-7%	.
CN1c2ccsc2/C(=N/Nc2ccccc2)CS1(=O)=O	56µM*	?	25µM*	?	?	?
Fc1ccc(N2CCN(Cc3cnc(Cl)s3)CC2)cc1	-6%	29%	2%	-2%	-20%	14%
O=C(N/N=C/c1ccccc1O)C1SCCCS1	?	47%	62%	6%	79µM*	3%
CCN1C(=O)NC(c2c(F)cccc2Cl)C(C(=O)N2CCOCC2)=C1C (stereo not drawn)	.	.	.	1%	.	.
CC(=O)c1ccc(NC(=O)c2ccc(Cl)cc2N2CCCC2=O)cc1	.	.	.	-21%	.	.
CCOc1cc(CNc2ccc3c(c2)OCCO3)cc(Br)c1OCC	45µM*	-76%	.	-13%	25µM*	1%
